Consider 23 compounds from PubChem BioAssay (NCATS).

Inconclusive results are not listed. The source made the active and inactive calls. Calls come from the whole dose curve; as a rule, active = well fitted curve in the direction sought with a large enough effect; inconclusive = small, poorly fitted or top-dose-only effect, or another doubt; inactive = no such curve, though single readings can be large; an effect the other way counts as inactive or inconclusive. *1 amine or outer side, *2 acyl side, *3 side chain or, on linkers, in order; H or OH if unused. Where a SMILES comes first, the peptide text is derived from it. Bridges are numbered along the chain shown (N, C = ends). [ ]: non-standard residue; d: D form. The star is where a group is joined. pTerphenylCO(4''-OnC5H11) = CCCCCOc1ccc(-c2ccc(-c3ccc(C(=O)*)cc3)cc2)cc1; Orn(4R-OH,5R-OH) = O=C([C@H](C[C@@H](O)[C@@H](O)N[*:3])N[*:1])[*:2]; hTyr(3S-OH,4S-OH) = N[C@H](C(=O)O)[C@H](O)[C@@H](O)c1ccc(O)cc1; Pro(3S-OH,4S-Me) = C[C@H]1CN[C@H](C(=O)O)[C@H]1O; Hyp = O=C(O)[C@@H]1C[C@@H](O)CN1
Potency is the fitted concentration of half-maximal effect.

Sequence of N-terminal Xaa-Pro-Lys N-methyltransferase 1 (Homo sapiens) (Q9BV86 whole entry, looked up): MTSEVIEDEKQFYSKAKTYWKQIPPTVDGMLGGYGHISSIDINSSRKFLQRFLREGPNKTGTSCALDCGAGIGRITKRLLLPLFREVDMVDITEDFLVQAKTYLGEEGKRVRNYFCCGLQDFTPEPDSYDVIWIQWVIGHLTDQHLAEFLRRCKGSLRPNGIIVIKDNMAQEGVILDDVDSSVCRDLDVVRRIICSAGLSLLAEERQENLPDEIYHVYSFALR

For one test, the target named is N-terminal Xaa-Pro-Lys N-methyltransferase 1 (Homo sapiens) (UniProt Q9BV86). In words: Confirmatory qHTS for Inhibitors of N-terminal methyltransferase 1 (NTMT1): MTaseGlo Assay (AID 1645874).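 For activity change, negative = inhibition: luminescence from SAH made as NTMT1 methylates SPKRIA peptide using SAM; 0% = DMSO control and -100% = no-enzyme control.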 Note: nearly all actives have a fitted effect of over 65% in size. The settings on record: NTMT1 enzyme, MTase-Glo SAH luminescence; series mostly up to 100 µM; activity change, negative = inhibition: at the top concentration. A digest of the protocol:
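MTase-Glo luminescence measured SAH formed by 125 nM NTMT1 from 100 uM SAM and 1 uM SPKRIA peptide over 30 min at room temperature, following 15 min compound preincubation. Percent inhibition against no-enzyme and DMSO controls gave 4-parameter Hill fits.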
(In general: qHTS replaces the single test concentration by a dilution series.)
On to `C/C=C/C=C/C=C/C(=O)O[C@@H]1C=C2COC(=O)[C@]2(O)[C@@]2(C)CCCC(C)(C)[C@H]12`, for which the “activity change, negative = inhibition” value is -9.22% [at 51.5 µM] (inactive). The same measure, in the same setting: for `COc1c(C(C)C)c(O)c(O)c2c1C(OC)[C@H]1OC(=O)[C@@]23CCCC(C)(C)[C@H]13` (stereo partly drawn) the value was -2.21% [at 51.5 µM] (inactive). In the case of `NCC(CNc1nc(Nc2cccc(NC(=O)N3CCCC3)c2)ncc1I)C(=O)c1cccs1` (stereo not drawn), the Potency was 22.4 µM (active).

Take `O=C(Cc1c(F)cccc1F)Nc1cc(OCc2ccc(Cl)cc2)ccn1`: the “activity change, negative = inhibition” value was -6.43% (inactive). The same measure, in the same setting: with `COc1cc(CCc2ccc(OCC=C(C)C)cc2)cc(OC)c1OC` the figure was 3.21% [at 51.5 µM] (inactive); with `CCCCCOc1ccc(-c2ccc(-c3ccc(C(=O)N[C@H]4C[C@@H](O)[C@@H](O)NC(=O)[C@@H]5[C@@H](O)[C@@H](C)CN5C(=O)[C@H]([C@@H](C)O)NC(=O)[C@H]([C@H](O)[C@@H](O)c5ccc(O)cc5)NC(=O)[C@@H]5C[C@@H](O)CN5C(=O)[C@H]([C@@H](C)O)NC4=O)cc3)cc2)cc1` ({pTerphenylCO(4''-OnC5H11)}-[Orn(4R-OH,5R-OH)]T[Hyp][hTyr(3S-OH,4S-OH)]T[Pro(3S-OH,4S-Me)]; lactam 1-C), 4.99% [at 51.5 µM] (inactive). As to `COc1cccc(-c2cn(-c3ccc(CCN4CCC(O)CC4)cc3)c3ncnc(N)c23)c1`, the Potency is 35.5 µM (active). For the compound `CC[C@@H](C)Nc1cc(C(=O)NC2CC3CC[C@@H](C2)N3c2ccc(C(=O)C3CC3)cn2)c(C)cc1C(N)=O` (stereo partly drawn), the “activity change, negative = inhibition” value is 1.41% (inactive).

Test system in another test: not listed separately
Description: Primary qHTS for inhibitors of nuclear receptor binding SET domain protein 2 (NSD2) in an isogenic RCH-ACV NSD2 p.E1099K mutant (9B) (AID 1645876). For activity change, negative = viability loss: % is set by controls: 0 for no effect and ±100 for the full control effect. Note: nearly all actives have a fitted effect of over 70% in size. The following applies: RCH-ACV (leukaemia line) NSD2 E1099K (9B) viability, CellTiter-Glo, 72 h; series mostly up to 44.9 µM; activity change, negative = viability loss: at the top concentration.
Take `C/C=C/C=C/C=C/C(=O)O[C@@H]1C=C2COC(=O)[C@]2(O)[C@@]2(C)CCCC(C)(C)[C@H]12`: the Potency is 2.82 µM (active). The same measure, in the same setting: with `CC(=O)OC1[C@H]2[C@@H](C[C@@H](C)[C@@H]3C=CC(=O)[C@@]13C)OC(=O)[C@@H]2C` (stereo partly drawn) the figure was 10.3 µM (active); with `NCC(CNc1nc(Nc2cccc(NC(=O)N3CCCC3)c2)ncc1I)C(=O)c1cccs1` (stereo not drawn), 1.15 µM (active); with `Cc1cc(-c2cc(OC(=O)c3ccccc3)ccc2Cl)cc2nnc(Nc3ccc(OCCN4CCCC4)cc3)nc12`, 12.9 µM (active).

Take `O=C(Cc1c(F)cccc1F)Nc1cc(OCc2ccc(Cl)cc2)ccn1`: the Potency was 18.3 µM (active). The same measure, in the same setting: for `CC1(C(=O)Nc2ccc(F)nc2)CCCN1c1nc(Nc2cc(C3CC3)[nH]n2)c2cccn2n1` (stereo not drawn) the value was 1.29 µM (active); for `C=C1C(=O)O[C@@H]2C[C@H](C)C3=CC(=O)[C@H](O)[C@@]3(C)C[C@H]12`, 25.8 µM (active). For the compound `C[C@@]12C(=O)N(c3ccc(C(=O)Nc4cccc5cccnc45)cc3)C(=O)[C@@H]1[C@@H]1C=C[C@H]2C1`, the “activity change, negative = viability loss” value is -26.7% (inactive).

For the compound `CCCCCOc1ccc(-c2ccc(-c3ccc(C(=O)N[C@H]4C[C@@H](O)[C@@H](O)NC(=O)[C@@H]5[C@@H](O)[C@@H](C)CN5C(=O)[C@H]([C@@H](C)O)NC(=O)[C@H]([C@H](O)[C@@H](O)c5ccc(O)cc5)NC(=O)[C@@H]5C[C@@H](O)CN5C(=O)[C@H]([C@@H](C)O)NC4=O)cc3)cc2)cc1` ({pTerphenylCO(4''-OnC5H11)}-[Orn(4R-OH,5R-OH)]T[Hyp][hTyr(3S-OH,4S-OH)]T[Pro(3S-OH,4S-Me)]; lactam 1-C), the “activity change, negative = viability loss” value is -27.7% [at 17.3 µM] (inactive).

Take `CCNC(=O)Nc1ccc(-c2nc3c(c(N4CCOCC4C)n2)CCN(C2COC2)C3)cc1` (stereo not drawn): the Potency was 0.325 µM (active). With `COc1cc(C(=O)O)ccc1NC(=O)C1NC(CC(C)(C)C)C(C#N)(c2ccc(Cl)cc2F)C1c1cccc(Cl)c1F` (stereo not drawn), the “activity change, negative = viability loss” value is 4.28% (inactive). Take `OC1C=C2C3CN(Cc4cc5c(cc43)OCO5)C2CC1O` (stereo not drawn): the Potency is 6.49 µM (active).

As for `CC(C)CCNC(=O)c1ccc2c(c1)nc(Nc1n[nH]c3ccc(-c4ccccc4OC(F)(F)F)cc13)n2C1CCC(O)CC1` (stereo not drawn), the Potency was 10.3 µM (active).

As to `COc1cc2c(cc1OC)CN(C(=O)/C=C/c1c(-c3ccccc3)n(C)c3ncccc13)CC2`, the Potency was 8.17 µM (active). On the same count and under the same terms, for `CN(c1ccc(NC(=O)Nc2ccccc2)cc1)S(=O)(=O)c1cnn(-c2ccc(F)cc2)c1` the value was 20.5 µM (active); for `CNc1nc(NCc2ccc(NS(C)(=O)=O)cc2Cl)cc(-c2ccccn2)n1`, 11.5 µM (active). On to `COc1cc(C(C)=O)c(OC)c2c1OC(C)(C)C=C2`, for which the “activity change, negative = viability loss” value is -5.95% (inactive). For `CC(=O)NC(C(=O)O[C@H]1CCC(C)(C)[C@@H]2CC=C3C(=O)OCC3(O)[C@@]12C)C(C)C` (stereo partly drawn), the Potency is 8.01 µM (active).

For the compound `COc1cccc(-c2cn(-c3ccc(CCN4CCC(O)CC4)cc3)c3ncnc(N)c23)c1`, the Potency is 1.63 µM (active). Turning to `C=CC(C)(O)CC/C=C(/C)COC(=O)C(C)C1CCC(C)(C=C)O1` (stereo not drawn), the “activity change, negative = viability loss” value is -36.7% (inactive).
